Assay outcomes (PubChem)
VLA-4 inh: inhibition in a human VLA-4 binding assay | inhibition, % (about 7 µM as worked out from the volumes in the protocol) | P13612 | VLA-4 expressing cells, ligand binding flow cytometry | AID 2557 | 330,000 compounds, 0.2% hits; in the data active means inhibition above about 50%
PKA-R2B act: PKA-R2B complex activation | PKA-R2B holoenzyme dissociation, Cy5-IP20 fluorescence polarization; R2B truncated from residue 108, S112A mutant; 0% DMSO only, 100% 113 µM cGMP | activation, % at 11.4 µM | 340,000 compounds, 0.079% hits | AID 504700;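 active means activation above a cutoff set at the mean over all compounds plus 3 SD, cut at about 18% in these data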;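 further: higher means more holoenzyme dissociation and a rise in polarization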
PKA-R1A activ: activators of PKA-R1A complex; activation, % at 11.4 µM; P00514+P68181; PKA-R1A dissociation, Cy5-IP20 fluorescence polarization; scaled: DMSO 0%, 113 µM cGMP 100%; 340,000 compounds, 0.083% hits;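 active means percent activation above the mean of all tested compounds plus 3 SD, cut at about 19% in these data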;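 further: higher means more PKAc released from R1A so a rise in polarization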
CendR NRP1 mod: alters CendR peptide binding to human NRP-1. FAM-RPARPAR peptide binding to NRP-1, fluorescence polarization. inhibition, % at 25 µM. 360,000 compounds, 0.85% hits. O14786. AID 602438;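 active means inhibition or corrected inhibition above about 18%, plus a signal ratio from 0.5 to 1.5, limit read from the data, passing the limit was not always enough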
ATG4B inhibitor: ATG4B (human) cysteine protease inhibition; ATG4B cleavage of LC3-PLA2, NBD-HPC fluorescence, 1 h; AID 504462; Q9Y4P1; 340,000 compounds, 0.51% hits; inhibition, % at 8.33 µM; in the data active means inhibition above about 40%
Target sequence (Q9Y4P1 whole entry, looked up): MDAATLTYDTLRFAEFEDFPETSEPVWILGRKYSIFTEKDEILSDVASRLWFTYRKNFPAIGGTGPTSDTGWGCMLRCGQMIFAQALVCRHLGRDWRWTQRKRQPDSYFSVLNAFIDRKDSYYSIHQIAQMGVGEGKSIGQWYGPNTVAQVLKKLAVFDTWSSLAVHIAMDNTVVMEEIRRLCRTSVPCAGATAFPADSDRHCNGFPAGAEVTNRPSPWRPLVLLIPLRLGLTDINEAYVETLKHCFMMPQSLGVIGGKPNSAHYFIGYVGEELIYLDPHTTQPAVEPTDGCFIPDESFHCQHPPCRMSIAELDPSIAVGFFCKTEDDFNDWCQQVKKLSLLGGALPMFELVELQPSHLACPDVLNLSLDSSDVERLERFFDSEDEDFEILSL
Active calls of the source: *; i = inactive; nt = no result shown; ! = a repeat was not active. An excerpt weighted towards active compounds, which were near 1.6% of everything screened.

SMILES	VLA-4 inh	PKA-R2B act	PKA-R1A activ	CendR NRP1 mod	ATG4B inhibitor
Cc1ccc(S(=O)(=O)c2ncccc2[N+](=O)[O-])cc1	16	-12	-2	-2	13
Cc1ccc(S(=O)(=O)c2ncccc2N)cc1	i	-5	-3	56*	3
Cc1cccc(NC(=O)Cn2c(=O)oc3ccccc32)n1	-1	-11	1	-2	4
O=C(Cc1ccccc1F)Nc1cc(S(=O)(=O)N2CCOCC2)ccc1N1CCCC1	6	nt	nt	-5	-3
COc1ccc(C)cc1N/C(N)=N/c1nc(C)cc(C)n1	-3	-8	-4	-1	1
O=c1[nH]n2c(C(F)(F)F)cc(C3CC3)nc2c1N=Nc1ccccc1	4	-10	7	24*	-5
COC(=O)[C@]12CCCCC=C1N(CCC1=CCCCC1)C(=O)[C@H](CC(=O)NCCCCc1ccccc1)C2	nt	nt	nt	6	nt
CC(C)COC(=O)C(N)C(C(=O)OCC(C)C)c1ccccc1 (stereo not drawn)	1	-2	-5	30*	1
Cc1cc(NC(=O)CCCn2ccc([N+](=O)[O-])n2)n(Cc2ccc(F)cc2)n1	0	-1	0	-1	5
CCOC(=O)c1c(N)nn(C(=O)C(C)C)c1-c1ccccc1	10	3	-5	22*	-1
CCOC(=O)CN1C(=O)N[C@@H](c2ccccc2)[C@H](C(C)=O)[C@H]1C	0	-2	3	25*	-9
O=C(NCCC(=O)N1CCCC(C(F)(F)F)C1)c1ccc(Br)cc1 (stereo not drawn)	-8	-3	-17	28*	-5
O=C1CCCc2ccccc2N1Cc1cccc(F)c1	-9	6	-4	-6	6
COc1ccc2cc(CN(C)C(=O)CN3C(=O)NC4(CCCC4)C3=O)ccc2c1	nt	-4	-14	7	nt
NC(=S)NN=C1c2cc(OCCN3CCOCC3)ccc2-c2ccc(OCCN3CCOCC3)cc21	-20	-4	-17	2	-21
Cc1ccc(NC(=S)N/C(=N/S(=O)(=O)c2ccccc2)c2ccccc2)cc1	1	0	3	22*!	-1
CC(C)(O)[C@@H]1CC(=O)[C@]2(C)[C@H](CC[C@@]3(C)[C@H](c4ccoc4)OC(=O)[C@H]4O[C@]432)[C@@]1(C)/C=C\C(=O)O	0	-13	-15	26*	-7
O=C(O)c1cccc(N2C(=O)c3cc([N+](=O)[O-])cc4cc([N+](=O)[O-])cc(c34)C2=O)c1	-28	1	3	26*	6
CSc1ccccc1NC(=O)C1=COCCO1	7	-22	-10	5	5
CCc1nc(SCC(=O)N2c3ccccc3CC2C)c2c(C)c(C)sc2n1 (stereo not drawn)	16	5	-2	4	83*
Cc1ccc(NC(=O)c2nc[nH]c2C(=O)N(C)CCO)cc1	nt	-5	2	-12	nt
CCCC[C@@H](CN[C@H](C)CNC)NCC1CCC(C(C)(C)C)CC1 (stereo partly drawn)	20	nt	nt	nt	11
CCN(CC)CCCN1C=C2C(=O)C(C)(OC(=O)CCC(=O)OC)C(=O)C=C2C=C1C1CC1 (stereo not drawn)	0	-1	-9	18	-18
COc1ccc(S(=O)(=O)N(C)C[C@@H]2Oc3c(NS(=O)(=O)c4cn(C)cn4)cccc3C(=O)N([C@@H](C)CO)C[C@@H]2C)cc1	-4	0	-9	-16	-2
CC1=C(C(=O)N(C)C)CC(CC(=O)NCCc2ccccn2)C(=O)N1Cc1ccccc1 (stereo not drawn)	nt	0	-4	-4	nt
SMILES	VLA-4 inh	PKA-R2B act	PKA-R1A activ	CendR NRP1 mod	ATG4B inhibitor
CN(C)CCCNC(=O)c1ccc(-c2cc3nc(NCc4cccnc4)n(C)c(=O)c3s2)cc1	nt	nt	nt	-4	nt
O=C(CSCc1ccc(Cl)cc1)NCCSCc1ccco1	6	0	11	5	4
O=c1[nH]c2ccc(N/C(=N/S(=O)(=O)c3ccccc3)c3ccccc3)cc2[nH]1	4	1	2	21*	-1
COC(=O)c1c(NC(=O)CN2CCC3(O)CCCCC3C2c2cc(OC)ccc2OC)sc(C)c1C (stereo not drawn)	-6	-13	-5	27*	-8
CCOC(=O)c1c2ccc(OCC(=O)N/N=C/c3ccc(C)cc3)cc2n2ccccc12	-5	-9	0	-10	-4
CC1CCC(NC(=O)C2CCC(CNS(=O)(=O)c3cccc4cccnc34)CC2)CC1 (stereo not drawn)	8	-6	5	21*	-6
NCCCC[C@H]1CNC(=O)C(=O)N1CC1CCCCC1	27	4	-2	18*	-10
CC[C@]12c3[nH]c4ccc(Cl)cc4c3CCN1C(=O)[C@@H](CC(=O)NCc1ccco1)C[C@@H]2C(=O)N1CCN(C(=O)C2CC2)CC1	nt	0	-6	-7	-6
Cc1cc(Br)cn2c(Cc3ccsc3)c(C(C)(C)C)nc12	nt	nt	nt	49*	nt
CCOC(=O)N1CCN(C(=O)CN(C)S(=O)(=O)c2ccc(F)cc2)CC1	5	2	-3	11	-6
Fc1ccc(Nc2nnc(-c3ccncc3)s2)cc1Cl	nt	nt	nt	35*	nt
C=C1CN(Cc2ccccc2)S(=O)(=O)c2ccccc21	1	-8	-6	24*	5
CCC(=O)N1N=C(c2cccs2)CC1c1ccco1 (stereo not drawn)	-2	-5	7	40*	3
CCC(=O)N1CCC2(CC1)Oc1ccc(F)cc1C(=O)C21CC(c2ccc(Cl)cc2)=NO1 (stereo not drawn)	-6	-15	-15	-8	-11
O=S(=O)(c1ccccc1)c1cnc(-c2cccnc2)nc1-c1ccc(Cl)c(Cl)c1	-6	2	-2	20*	-3
COc1cc(C(=O)NC(C)Cc2ccccn2)ccc1OC1CCN(C(C)=O)CC1 (stereo not drawn)	nt	2	-4	20*	2
O=C(NCCCN1CCCC1=O)Nc1ccc(Cl)cc1Cl	-4	7	8	13	-4
CN(C)c1ccc(/C=N/NC(=O)c2nonc2N)cc1[N+](=O)[O-]	3	-8	-5	25*	-12
CC(=O)Nc1sc(C)c(C)c1C(=O)OCC(=O)N(CC(C)C)C1CCS(=O)(=O)C1 (stereo not drawn)	5	4	-1	28*	-11
CC1(Cc2ccc(C(F)(F)F)nc2)C(=O)Nc2cc(-c3ccccc3Cl)ccc21 (stereo not drawn)	nt	nt	nt	17	nt
Cc1ccc(SCC(=O)OC(C)C(=O)Nc2ccc(S(N)(=O)=O)cc2)cc1C (stereo not drawn)	-7	-4	-7	44*	-10
CCOC(=O)C1=C(COC(=O)CCOc2ccccc2)NC(=O)NC1C (stereo not drawn)	8	5	3	4	8
O=C(CC12CC3CC(CC(C3)C1)C2)N/N=C/c1ccncc1	28	0	6	18*	-11
CC1CCCN(C(=O)c2ccc3c(=O)n(C4CCCC4)c(=S)[nH]c3c2)C1 (stereo not drawn)	1	-1	-10	8	-21
